From the supplement of paper PMC12350171
Where a name gives a salt, the structure may show the parent alone. Values without a mark were called inactive.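 How the source made its calls: active = AUC significantly below DMSO controls by Student t-fit with adjusted P under 0.01; inactive = not significantly reduced.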

System: Haemophilus parainfluenzae
Assay: growth AUC normalised to DMSO control (fraction of control); higher = less growth inhibition, active = hit call of the paper
Settings: 20 µM
In short: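 After two anaerobic passages, pathogens were added at a starting OD578 of 0.01 to pre-reduced mGAM plates holding compound at 20 μM with 1% DMSO; hemin and NAD were supplemented for Haemophilus parainfluenzae. Sealed with breathable membranes, plates were read at OD578 hourly for 24 h, in three biological replicates. The trapezoidal rule, applied up to the exponential-to-stationary transition, gave the growth-curve AUC, which was normalised to DMSO controls on the same plate.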

SMILES	growth AUC normalised to DMSO control
CC(C)(Oc1ccc(Cl)cc1)C(=O)O [Clofibric acid]	0.908
c1ccc([C@H]2CN3CCSC3=N2)cc1 [Levamisole hydrochloride]	0.991
CO[C@@H]1[C@@H](O[C@@H]2O[C@H](C)[C@@H](O[C@H]3C[C@@](C)(O)[C@@H](OC(=O)CC(C)C)[C@H](C)O3)[C@H](N(C)C)[C@H]2O)[C@@H](CC=O)C[C@@H](C)[C@@H](O)/C=C/C=C/C[C@@H](C)OC(=O)C[C@H]1OC(C)=O [Josamycin]	0.0327 (active)
Cc1cc(CC(=O)O)n(C)c1C(=O)c1ccc(Cl)cc1 [Zomepirac sodium salt]	0.993
CNS(=O)(=O)Cc1ccc2[nH]cc(CCN(C)C)c2c1 [Sumatriptan succinate]	0.984
CN(C)CCC=C1c2ccccc2COc2ccccc21 [Doxepin hydrochloride]	0.972
NS(=O)(=O)c1cc2c(cc1Cl)N=C(CSCc1ccccc1)NS2(=O)=O [Benzthiazide]	0.987
Cc1c(N(C)CS(=O)(=O)O)c(=O)n(-c2ccccc2)n1C [Dipyrone sodium salt]	1.02
CCn1cc(C(=O)O)c(=O)c2cc(F)c(N3CCNC(C)C3)c(F)c21 (stereo not drawn) [Lomefloxacin hydrochloride]	0.04 (active)
Nc1ccn([C@@H]2O[C@H](CO)[C@@H](O)[C@@H]2O)c(=O)n1 [Cytarabine]	0.999
C[C@]12C=CC(=O)C=C1CC[C@H]1[C@@H]3C[C@@H](O)[C@](O)(C(=O)CO)[C@@]3(C)C[C@H](O)[C@@]12F [Triamcinolone]	1.01
CC(=O)[C@H]1CC[C@H]2[C@@H]3C[C@H](C)C4=CC(=O)CC[C@]4(C)[C@H]3[C@@H](O)C[C@]12C [Medrysone]	0.955
C[C@H]1C[C@H]2[C@@H]3CCC4=CC(=O)C=C[C@]4(C)[C@@]3(F)[C@@H](O)C[C@]2(C)[C@@]1(O)C(=O)CO [Betamethasone]	0.974
CCC(Cc1c(I)cc(I)c(N)c1I)C(=O)O (stereo not drawn) [Iopanoic acid]	0.971
Cc1onc(-c2c(Cl)cccc2Cl)c1C(=O)N[C@@H]1C(=O)N2[C@@H]1SC(C)(C)[C@@H]2C(=O)O [Dicloxacillin sodium salt hydrate]	0.893
CNC(=C[N+](=O)[O-])NCCSCc1csc(CN(C)C)n1 [Nizatidine]	0.993
CC(=O)Oc1cc(C(F)(F)F)ccc1C(=O)O [Triflusal]	0.819
Nc1ncnc2c1ncn2[C@@H]1O[C@H](CO)[C@@H](O)[C@@H]1O [Vidarabine]	0.96
Cc1ccc(/C(=C\CN2CCCC2)c2ccccn2)cc1 [Triprolidine hydrochloride]	0.961
CCN(CC)CCNC(=O)c1ccc(N)cc1 [Procainamide hydrochloride]	0.983
CC(C(=O)O)c1ccc(C(=O)c2ccccc2)s1 (stereo not drawn) [Tiaprofenic acid]	1
COCCCC/C(=N\OCCN)c1ccc(C(F)(F)F)cc1 [Fluvoxamine maleate]	0.981
Cc1cc(NS(=O)(=O)c2ccc(N)cc2)no1 [Sulfamethoxazole]	1.01
Cc1ccc(S(=O)(=O)NC(=O)NN2CC3CCCC3C2)cc1 (stereo not drawn) [Gliclazide]	0.996
CC(=O)Oc1ccc(C(c2ccc(OC(C)=O)cc2)c2ccccn2)cc1 [Bisacodyl]	1.03
OC(CCN1CCCCC1)(c1ccccc1)C1CC2C=CC1C2 (stereo not drawn) [Biperiden hydrochloride]	0.95
COc1ccccc1O [Guaiacol]	0.998
S=c1[nH]cnc2nc[nH]c12 [Mercaptopurine]	0.997
